GLS inh: qHTS for Inhibitors of Glutaminase (GLS). actives 0.21% (n = 410,000). GLS enzymatic activity, qHTS titration. AID 624170, 2012. Potency, µM (highest dose often 45.5 µM), actives largely listed as inhibitors. Glutaminase kidney isoform, mitochondrial (Homo sapiens), O94925
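Assay buffer: 45 mM KH2PO4 pH 8.2, 0.02% Tween-20. hKGA acts on L-glutamine (1 mM solution added); product glutamate is reported by an oxidase/peroxidase Amplex Red coupling, with fluorescence taken at baseline and 30 min.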
GLP1R ag: qHTS of GLP-1 Receptor Agonists; actives 0.007% (n = 380,000); AID 624172, 2012; Glucagon-like peptide 1 receptor (Homo sapiens), P43220; Potency, µM (titrated, usually from 45.6 µM), most hits filed as activators; HEK293 GLP-1R CRE-luciferase, luminescence, 4-6 h; cells express a hypersensitive GLP-1R form
GLP1R cytotox: qHTS of GLP-1 Receptor Inverse Agonists: Cytotox Screen. AID 624418, 2012. HEK293 cAMP-luciferase reporter cells, luminescence, 24 h. Potency, µM (highest dose often 38.3 µM), usual class: inhibitors. actives 0.13% (n = 410,000);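 also: loss of luciferase light is scored as toxicity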
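Here, cytotoxicity is scored as loss of luminescence. The MLSMR collection was tested on cells seeded in medium containing 10% Nu serum, with a 24 hr compound exposure preceded by 12 hours of culture.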
KCNH2 3.1 inh: qHTS for Inhibitors of KCHN2 3.1: Mutant qHTS. Potassium voltage-gated channel subfamily H member 2, brain isoform KCNH2 3.1 (human). U2OS KCNH2 3.1, thallium flux FluxOr; stronger effect = lower value. activity change, % (tested at about 1.8 µM). actives 0.95% (n = 340,000). AID 720553, 2013;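 active = maximum activity change below -70%; inconclusive = maximum activity change from -70% to -50%; inactive = maximum activity change above -50%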;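 also: thallium influx rate constant from kinetic fluorescence after stimulation buffer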
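U2OS cells transduced with KCNH2 3.1 mutant virus (1.77 x 10^8 /mL, 4 h), plated overnight at 37 C, loaded 45 min with FluxOr dye plus Red40 quencher. Thallium flux rate constant from kinetic reads after stimulation buffer, normalised to controls.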
GLP-1R inv ag: qHTS of GLP-1 Receptor Inverse Agonists (Inhibition Mode). Glucagon-like peptide 1 receptor (Homo sapiens), P43220. HEK293 GLP-1R CRE-luciferase, luminescence, 24 h; GLP-1R form is constitutively active. Potency, µM (series often up to 38.3 µM), hits mostly inhibitors. actives 1.6% (n = 410,000). AID 624417, 2012; also: nearly all actives have a fitted effect of over 55% in size
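HEK293 cells stably co-expressing constitutively active GLP-1R and a cAMP-responsive luciferase reporter were seeded in DMEM with 10% Nu serum, given compounds after 12 h, and incubated 24 h at 37 deg C. Luminescence was then read.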
KCNH2 WT inh: qHTS for Inhibitors of KCHN2 3.1: Wildtype qHTS | Voltage-gated inwardly rectifying potassium channel KCNH2 (Homo sapiens), Q12809 | U2OS, BacMam KCNH2, thallium flux FluxOr; stronger effect = lower value | activity change, % at 1.84 µM | actives 0.37% (n = 340,000);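 active = maximum activity change below -70%; inconclusive = maximum activity change between -70% and -50%; inactive = maximum activity change above -50%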
Target sequence (Q12809 whole entry, looked up): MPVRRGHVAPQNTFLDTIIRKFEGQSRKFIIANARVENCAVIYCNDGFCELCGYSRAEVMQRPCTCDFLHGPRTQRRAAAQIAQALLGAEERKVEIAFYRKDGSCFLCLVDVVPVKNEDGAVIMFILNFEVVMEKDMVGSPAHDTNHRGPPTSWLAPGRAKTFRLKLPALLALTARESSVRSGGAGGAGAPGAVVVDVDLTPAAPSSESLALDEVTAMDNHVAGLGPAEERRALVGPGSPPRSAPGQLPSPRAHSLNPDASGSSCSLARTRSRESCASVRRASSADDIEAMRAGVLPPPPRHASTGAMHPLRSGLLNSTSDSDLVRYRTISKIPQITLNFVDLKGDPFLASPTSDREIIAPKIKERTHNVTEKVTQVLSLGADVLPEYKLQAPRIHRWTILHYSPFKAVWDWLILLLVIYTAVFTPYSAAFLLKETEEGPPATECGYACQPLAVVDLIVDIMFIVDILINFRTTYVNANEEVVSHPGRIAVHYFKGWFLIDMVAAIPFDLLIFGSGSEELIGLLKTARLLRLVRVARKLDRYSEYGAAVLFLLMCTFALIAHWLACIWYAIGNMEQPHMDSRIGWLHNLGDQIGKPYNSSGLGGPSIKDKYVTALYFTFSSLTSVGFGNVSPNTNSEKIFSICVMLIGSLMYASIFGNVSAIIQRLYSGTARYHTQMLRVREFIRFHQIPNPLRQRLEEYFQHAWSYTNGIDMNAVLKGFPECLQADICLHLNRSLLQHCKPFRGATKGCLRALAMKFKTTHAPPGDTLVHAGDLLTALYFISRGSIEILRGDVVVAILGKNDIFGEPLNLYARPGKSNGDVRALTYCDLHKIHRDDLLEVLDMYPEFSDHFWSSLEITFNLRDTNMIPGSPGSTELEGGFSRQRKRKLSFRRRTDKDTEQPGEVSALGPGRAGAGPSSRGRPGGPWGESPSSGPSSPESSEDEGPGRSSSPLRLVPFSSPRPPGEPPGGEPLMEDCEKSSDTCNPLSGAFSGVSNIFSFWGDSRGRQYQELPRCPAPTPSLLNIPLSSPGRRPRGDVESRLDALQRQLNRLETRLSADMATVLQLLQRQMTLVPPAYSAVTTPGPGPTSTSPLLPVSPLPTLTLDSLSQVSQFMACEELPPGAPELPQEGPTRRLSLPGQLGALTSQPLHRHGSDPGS
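U2OS cells were transduced with wild-type KCNH2 virus (2.03 x 10^8 / mL) for 4 h at room temperature, then cultured overnight at 37 C. Thallium flux was read with FluxOr dye. Rate constants were normalized to DMSO controls.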
Numbers stand for hits; - = inactive; ? = inconclusive; . = no result given. In the library only some 2.8% were active in any assay of this set; here they are far more common. Unless noted, calls follow the shape of the dose curve; as a rule, active = well fitted curve in the direction sought with a large enough effect; inconclusive = small, poorly fitted or top-dose-only effect, or another doubt; inactive = no such curve, though single readings can be large; an effect the other way counts as inactive or inconclusive.

SMILES	GLS inh	GLP1R ag	GLP1R cytotox	KCNH2 3.1 inh	GLP-1R inv ag	KCNH2 WT inh
CC(=O)CC/C=C(\C)CC/C=C(/C)CC/C=C(\C)CCC=C(C)C	-	-	.	.	.	.
CC(C)CCNC(=O)c1onc(CSc2ccc(F)cc2)c1C(=O)NCCC(C)C	-	-	-	-	?	-
CCOC(=O)C1(CC2CC2)CCN(C(=O)c2cc(C3CC3)nc3ccccc23)CC1	-	-	-	-	10µM	-
O=C(c1ccc(Cl)cc1)c1c[nH]c(C(=O)NNc2ccccc2)c1	-	-	?	-	2µM	-
COc1cccc(CN2CCCN(S(=O)(=O)c3ccc(Br)cc3)CC2)c1	-	-	-	-	?	-88.5
C[C@@H]1[C@@H](Sc2ccccc2)CC(=O)O[C@@H]1c1ccc(-c2ccccc2)cc1	-	-	-	-	?	-
COc1ccc(/C=N/NC(=O)c2ccccc2F)cc1CN1CCN(c2ccc(F)cc2)CC1	-	-	-	-105	?	?
COc1ccc(NC(=O)C2(C)CCN2Cc2cccc(OC)c2OC)cc1OC (centres undefined)	-	-	-	.	-	.
C=C1/C(=C\C=C2/CCC[C@@]3(C)[C@@H]([C@H](C)OCCC(C)(C)O)CC[C@@H]23)C[C@@H](O)C[C@@H]1O	-	-	.	.	.	.
CCC1CCc2sc(C(=O)NC3CCN(Cc4ccccc4)CC3)cc2C1 (centres undefined)	-	-	?	-	5.01µM	-
O=C1OCCN1CCNCc1cn(-c2ccc(F)cc2)nc1-c1ccccc1Cl	-	-	-	-	-	-150
O=C(Nc1nnc(SCc2ccc(F)cc2)s1)c1cccnc1Cl	-	-	-	-	-	-
CCCN(CCC)Cc1c(C(=O)N/N=C/c2ccc(Br)cc2)nnn1-c1nonc1N	-	-	-	-78	?	-
CCN1CCSc2ccc(C(=O)NCc3cccc(Br)c3)cc21	-	-	-	-	10µM	-
COC(=O)C1Cc2c([nH]c3ccccc23)C2(CCN(Cc3ccccc3)CC2)N1 (centres undefined)	-	-	?	-81.2	?	-
COc1cccc(NC(=O)CSc2nc(=O)n(Cc3ccccn3)c3c2CCC3)c1	-	.	-	.	-	.
O=C(CCNC(=O)c1ccco1)NCc1ccc(C(=O)O)cc1	-	-	-	-	-	-
COc1cc2cc(CCCOC(=O)c3ccc4c(c3)OCO4)oc(=O)c2cc1OC	-	-	-	-	-	-
O=c1nc(-c2ccccc2Cl)c2cc(F)ccc2[nH]1	-	-	-	-79	-	-
CSc1nc(-c2ccccc2)c(C#N)c(=O)[nH]1	-	-	-	-	-	-
CCCN(CCC)CCNC(=O)CCC(=O)Nc1ccc2nc(N3CCOCC3)cc(C)c2c1	-	-	-	-173.6	-	-
c1ccc2c(c1)CCN(c1nc3cc4c(cc3s1)OCCO4)C2	-	-	-	-	7.1µM	-
O=C(CCNC(=O)c1ccccc1Cl)Nc1nc(-c2ccc(F)cc2)cs1	-	-	-	-	-	-
CCOC(=O)C1=C(CN2CCCCC2)NC(=O)NC1c1ccc(C)cc1 (centres undefined)	-	-	-	.	-	.
Cc1ccc(NC(=O)c2cc3ccccc3oc2=N)cc1	-	-	-	-	-	-
SMILES	GLS inh	GLP1R ag	GLP1R cytotox	KCNH2 3.1 inh	GLP-1R inv ag	KCNH2 WT inh
Cc1ccc(Cl)cc1NC(=O)C(C)n1nnc2sc3c(c2c1=O)CCCC3 (centres undefined)	-	.	-	.	-	.
C[C@H](O)[C@@H]1CN2CCc3c([nH]c4ccccc34)[C@@H]2C[C@@H]1N(C)C(=O)Nc1cc(Cl)cc(Cl)c1	?	-	-	-	?	-
Cc1ccc(C(=O)N2CCN(c3ccc(NC(=O)c4ccc5c(c4)OCCO5)cc3)CC2)cc1	-	-	-	-93.0	-	-
Cc1ccc(-c2c(C(=O)N/N=C/c3c[nH]c4ccccc34)nnn2-c2nonc2N)cc1	-	-	-	-	3.2µM	-
Cc1ccc(OCCCNC2CCCC2)cc1	-	-	-	-	-	-
COC(=O)c1ccc(NC(=O)C2CCN(C(=O)c3ccc(F)cc3)CC2)cc1	-	.	-	.	-	.
CCOc1ccccc1NC(=O)C1(S(=O)(=O)c2ccc(Cl)cc2)CC1	-	-	-	-	7.08µM	-
COc1cc(C)cc2oc(=O)c(CC(=O)NCc3cccc(Cl)c3)c(C)c12	-	.	-	.	-	.
Cc1cnc2c(c1)C(=O)c1ccccc1-2	-	-	-	-110.5	-	-
C[C@H](O)[C@@H]1CN2CCc3c([nH]c4ccc(-c5ccc6c(c5)OCO6)cc34)[C@@H]2C[C@@H]1N(C)C(=O)Nc1cc(Cl)cc(Cl)c1	-	-	?	-	2.8µM	-
COc1ccc(OC)c(NC(=O)c2cccc(N3C(=O)C4C5CCC(C5)C4C3=O)c2)c1 (centres undefined)	-	-	-	-	-	-
CCCn1c(CCCNC(=O)c2ccccc2OC)nc2ccccc21	-	-	-	.	-	.
COc1cc(C)ccc1OCc1cc(C(=O)NC2CCOCC2)no1	-	-	-	-	-	-
COc1ccc2oc(=O)cc(CN3CCN(C(=O)c4ccccc4)CC3)c2c1	-	.	-	.	-	.
CCCN(CCC)Cc1c(C(=O)N/N=C/c2ccco2)nnn1-c1nonc1N	-	-	-	-	-	-
C#CC(c1ccccc1)(c1ccccc1)n1ccnc1	-	-	-	-	?	-
Cc1cc(C(=O)NNC(=O)CCCOc2ccccc2)c(C)o1	-	-	-	-	-	-
CCOC(=O)CNC(=O)N1CCCN(S(=O)(=O)c2ccc3c(ccn3CC)c2)CC1	-	-	-	.	-	.
Cc1ccc2[nH]c(C(=O)O)c(NC(=O)CN3CCN(c4cccc(C)c4C)CC3)c2c1	-	-	-	-	10µM	-
CCOC(=O)CSc1cccc2cccnc12	-	-	3.5µM	-	?	-
CCOC(=O)C1=C(C)N=C2c3ccccc3C(=O)C2C1c1ccc(Cl)cc1 (centres undefined)	-	-	?	-105	?	-
CCn1ncc(Br)c1C(=O)Nc1ccn(C23CC4CC(CC(C4)C2)C3)n1	-	-	-	-	7.9µM	-

High-throughput results from PubChem BioAssay.
